From PMC5540273 (PLoS ONE, 2017)

Legend:
Conditions in all cases: concentration: 1 μM, replicates: in singlicate; n = 1
LKB1 = test system: T1, LKB1
T1 construct: gene STK11

LOK = test system: T2, LOK
T2 construct: gene STK10

LRRK2 = test system: LRRK2
LTK = test system: LTK
LYN = test system: LYN
LZK = test system: T3, LZK
T3 construct: gene MAP3K13

MAK = test system: MAK
MAP3K15 = test system: MAP3K15
MAP3K1 = test system: MAP3K1
MAP3K2 = test system: MAP3K2
MAP3K3 = test system: MAP3K3
MAP3K4 = test system: MAP3K4
MAP4K2 = test system: MAP4K2
MAP4K3 = test system: MAP4K3
MAP4K4 = test system: MAP4K4
MAP4K5 = test system: MAP4K5
MAPKAPK2 = test system: MAPKAPK2
MAPKAPK5 = test system: MAPKAPK5
MARK1 = test system: MARK1
MARK2 = test system: MARK2
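Also: KINOMEscan kinase panel screen.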

## Cc1ccc(NC(=O)c2cccc(C#N)c2)cc1-c1ccc(C(=O)Nc2ccncc2)cc1 [GSK1398463]
LKB1
  %Inh: 0%
LOK
  %Inh: 0%
LRRK2
  %Inh: 28%
LTK
  %Inh: 0%
LYN
  %Inh: 69%
LZK
  %Inh: 0%
MAK
  %Inh: 36%
MAP3K15
  %Inh: 0%
MAP3K1
  %Inh: 12%
MAP3K2
  %Inh: 0%
MAP3K3
  %Inh: 0%
MAP3K4
  %Inh: 35%
MAP4K2
  %Inh: 0%
MAP4K3
  %Inh: 11%
MAP4K4
  %Inh: 4%
MAP4K5
  %Inh: 0%
MAPKAPK2
  %Inh: 24%
MAPKAPK5
  %Inh: 0%
MARK1
  %Inh: 0%
MARK2
  %Inh: 0%

## Nc1n[nH]c2nnc(-c3ccccc3)cc12 [SB-517389]
LKB1
  %Inh: 0%
LOK
  %Inh: 0%
LRRK2
  %Inh: 0%
LTK
  %Inh: 0%
LYN
  %Inh: 69%
LZK
  %Inh: 0%
MAK
  %Inh: 0%
MAP3K15
  %Inh: 0%
MAP3K1
  %Inh: 9%
MAP3K2
  %Inh: 5%
MAP3K3
  %Inh: 0%
MAP3K4
  %Inh: 32%
MAP4K2
  %Inh: 0%
MAP4K3
  %Inh: 0%
MAP4K4
  %Inh: 3%
MAP4K5
  %Inh: 0%
MAPKAPK2
  %Inh: 5%
MAPKAPK5
  %Inh: 0%
MARK1
  %Inh: 0%
MARK2
  %Inh: 0%

## O=C(c1ccc(-c2cc(-c3c[nH]nc3-c3ccccn3)ccn2)cc1)N1CCCC1 [GW792479]
LKB1
  %Inh: 0%
LOK
  %Inh: 0%
LRRK2
  %Inh: 10%
LTK
  %Inh: 0%
LYN
  %Inh: 0%
LZK
  %Inh: 0%
MAK
  %Inh: 0%
MAP3K15
  %Inh: 0%
MAP3K1
  %Inh: 0%
MAP3K2
  %Inh: 0%
MAP3K3
  %Inh: 11%
MAP3K4
  %Inh: 25%
MAP4K2
  %Inh: 0%
MAP4K3
  %Inh: 0%
MAP4K4
  %Inh: 5%
MAP4K5
  %Inh: 0%
MAPKAPK2
  %Inh: 0%
MAPKAPK5
  %Inh: 0%
MARK1
  %Inh: 0%
MARK2
  %Inh: 4%

## CS(=O)(=O)CCNCc1nc(-c2ccc3ncnc(Nc4ccc(OCc5cccc(F)c5)c(Cl)c4)c3c2)cs1.Cl [GW583340]
LKB1
  %Inh: 17%
LOK
  %Inh: 20%
LRRK2
  %Inh: 0%
LTK
  %Inh: 0%
LYN
  %Inh: 0%
LZK
  %Inh: 0%
MAK
  %Inh: 23%
MAP3K15
  %Inh: 0%
MAP3K1
  %Inh: 0%
MAP3K2
  %Inh: 0%
MAP3K3
  %Inh: 0%
MAP3K4
  %Inh: 4%
MAP4K2
  %Inh: 0%
MAP4K3
  %Inh: 0%
MAP4K4
  %Inh: 0%
MAP4K5
  %Inh: 0%
MAPKAPK2
  %Inh: 4%
MAPKAPK5
  %Inh: 0%
MARK1
  %Inh: 0%
MARK2
  %Inh: 0%

## Cn1ccc2ncnc(Oc3ccc(NC(=O)Nc4cccnc4)c(Cl)c3)c21
LKB1
  %Inh: 11%
LOK
  %Inh: 35%
LRRK2
  %Inh: 0%
LTK
  %Inh: 6%
LYN
  %Inh: 5%
LZK
  %Inh: 0%
MAK
  %Inh: 0%
MAP3K15
  %Inh: 0%
MAP3K1
  %Inh: 0%
MAP3K2
  %Inh: 0%
MAP3K3
  %Inh: 0%
MAP3K4
  %Inh: 2%
MAP4K2
  %Inh: 0%
MAP4K3
  %Inh: 0%
MAP4K4
  %Inh: 0%
MAP4K5
  %Inh: 0%
MAPKAPK2
  %Inh: 0%
MAPKAPK5
  %Inh: 0%
MARK1
  %Inh: 0%
MARK2
  %Inh: 0%

## CC(C)(C)OC(=O)NC1CCCN(c2cc(-c3ccc4c(N)n[nH]c4c3)nc(N)n2)C1 (centres unmarked) [GSK2286096]
LKB1
  %Inh: 0%
LOK
  %Inh: 0%
LRRK2
  %Inh: 0%
LTK
  %Inh: 0%
LYN
  %Inh: 0%
LZK
  %Inh: 0%
MAK
  %Inh: 17%
MAP3K15
  %Inh: 0%
MAP3K1
  %Inh: 10%
MAP3K2
  %Inh: 0%
MAP3K3
  %Inh: 0%
MAP3K4
  %Inh: 17%
MAP4K2
  %Inh: 0%
MAP4K3
  %Inh: 3%
MAP4K4
  %Inh: 0%
MAP4K5
  %Inh: 0%
MAPKAPK2
  %Inh: 0%
MAPKAPK5
  %Inh: 0%
MARK1
  %Inh: 0%
MARK2
  %Inh: 0%

## Cl.Fc1ccccc1COc1ccc(Nc2ncnc3ccc(-c4nnc(C(F)(F)F)o4)cc23)cc1Cl [GW424170]
LKB1
  %Inh: 12%
LOK
  %Inh: 0%
LRRK2
  %Inh: 0%
LTK
  %Inh: 0%
LYN
  %Inh: 0%
LZK
  %Inh: 0%
MAK
  %Inh: 10%
MAP3K15
  %Inh: 0%
MAP3K1
  %Inh: 0%
MAP3K2
  %Inh: 0%
MAP3K3
  %Inh: 0%
MAP3K4
  %Inh: 15%
MAP4K2
  %Inh: 0%
MAP4K3
  %Inh: 0%
MAP4K4
  %Inh: 0%
MAP4K5
  %Inh: 0%
MAPKAPK2
  %Inh: 0%
MAPKAPK5
  %Inh: 0%
MARK1
  %Inh: 0%
MARK2
  %Inh: 0%

## COc1cc2ncnc(Nc3ccc(OCc4ccccc4Br)c(Cl)c3)c2cc1OC.Cl [GI261590]
LKB1
  %Inh: 0%
LOK
  %Inh: 96.6%
LRRK2
  %Inh: 0%
LTK
  %Inh: 14%
LYN
  %Inh: 30%
LZK
  %Inh: 10%
MAK
  %Inh: 33%
MAP3K15
  %Inh: 0%
MAP3K1
  %Inh: 4%
MAP3K2
  %Inh: 0%
MAP3K3
  %Inh: 0%
MAP3K4
  %Inh: 0%
MAP4K2
  %Inh: 0%
MAP4K3
  %Inh: 11%
MAP4K4
  %Inh: 0%
MAP4K5
  %Inh: 17%
MAPKAPK2
  %Inh: 15%
MAPKAPK5
  %Inh: 0%
MARK1
  %Inh: 29%
MARK2
  %Inh: 0%

## O=C(CCO)NCCn1ccc2ncnc(Nc3ccc(Oc4cccc(C(F)(F)F)c4)c(Cl)c3)c21
LKB1
  %Inh: 39%
LOK
  %Inh: 72%
LRRK2
  %Inh: 0%
LTK
  %Inh: 0%
LYN
  %Inh: 8%
LZK
  %Inh: 0%
MAK
  %Inh: 0%
MAP3K15
  %Inh: 0%
MAP3K1
  %Inh: 0%
MAP3K2
  %Inh: 0%
MAP3K3
  %Inh: 0%
MAP3K4
  %Inh: 0%
MAP4K2
  %Inh: 0%
MAP4K3
  %Inh: 3%
MAP4K4
  %Inh: 3%
MAP4K5
  %Inh: 0%
MAPKAPK2
  %Inh: 0%
MAPKAPK5
  %Inh: 0%
MARK1
  %Inh: 0%
MARK2
  %Inh: 4%

## Nc1nc(-c2ccc3c(N)n[nH]c3c2)cc(N2CCCCC2)n1 [GSK2228768]
LKB1
  %Inh: 0%
LOK
  %Inh: 0%
LRRK2
  %Inh: 0%
LTK
  %Inh: 0%
LYN
  %Inh: 0%
LZK
  %Inh: 0%
MAK
  %Inh: 17%
MAP3K15
  %Inh: 0%
MAP3K1
  %Inh: 0%
MAP3K2
  %Inh: 0%
MAP3K3
  %Inh: 0%
MAP3K4
  %Inh: 2%
MAP4K2
  %Inh: 0%
MAP4K3
  %Inh: 0%
MAP4K4
  %Inh: 0%
MAP4K5
  %Inh: 0%
MAPKAPK2
  %Inh: 3%
MAPKAPK5
  %Inh: 0%
MARK1
  %Inh: 0%
MARK2
  %Inh: 0%
